Assay results taken from patent US20210230599, “STEM-LOOP COMPOSITIONS AND METHODS FOR INHIBITING INTERLEUKIN-8” (VITRISA THERAPEUTICS, INC., published 2021).

Biological target: Interleukin-8 (IL8, CXCL8), C-terminal His-tagged (Homo sapiens, UniProt P10145 SEQ:1-72)
Experiment: competition; competition TR-FRET; deletion at position 16
Details: tags: C-terminal 6xHis (Sino Biological); ssRNA; 2'-F G, 2'-OMe A/C/U, 5' C6NH2, 3' idT
Experimental: Activity of each of these variants were tested using a time resolved competition TR-FRET assay in which the labeled parent Aptamer 3 was competed with increasing concentrations of unlabeled variants for binding to IL8 (FIG. 14). Briefly, 2-fold dilutions of thermally equilibrated aptamers were made in TR-FRET Buffer (50 mM MOPS, pH 7.4, 125 mM NaCl, 5 mM KCl, 50 μM CHAPS, 0.1 mg/mL BSA, 1 mM CaCl₂, and 1 mM MgCl₂). 5 μL of aptamer or control solution was added to 5 μl mix of 10 nM C-terminal His-tagged-IL8, 60 nM ALEXA FLUOR® 647-labeled Aptamer, and 5 nM anti-His-Eu (Perkin Elmer) in a black wall low volume 384 well plate (Greiner). For control, 5 μl of 1000-fold excess of unlabeled parent aptamer or 5 μl TR-FRET buffer alone was added to the mix of ALEXA FLUOR® 647-labeled aptamer, His-IL8, and anti-His-Eu. The plate was covered with a plate seal and subsequently incubated in the dark for 1 hour at room temperature. The plate was read on a Biotek CYTATION™ 5 plate reader. Samples were excited at 330 nm and fluorescent values were collected at 665 nm. Data analysis was performed by subtracting the background value and plotting as percent inhibition, normalized to baseline in the absence of competitor. […]

Sequence | binding signal [fold worse than Aptamer 3]
UGAUGACGGUAGAUUUGGGUAGAGUGACCGCAUCU | ~5
